This is an account of results in article PMC12040169 (PLOS Biology, 2025).

The experiment concerns T1, C. trachomatis L2/434/Bu expressing GFP (CTL2-GFP).
T1 construct: L2/434/Bu GFP intracellular growth in HeLa cells
Set-up: species or system HeLa; C. trachomatis total inclusion area by high-content imaging, normalised to DMSO. The settings on record: total inclusion area; 28.5 h, 10 µM; inhibitor. An excerpt: We screened a library of 36,785 small molecules displaying drug-like properties and covering a wide chemical space (Fig 1A and S2A Data). In this process, we also complemented the assay described above with an imaging-based readout (Fig 1B). After measurements of bulk GFP and resorufin fluorescence, cells were fixed, stained with the DNA dye Hoechst, and imaged at a high-content imaging platform to detect chlamydial inclusions (GFP) and host cell nuclei (Hoechst). The total area and number of inclusions in individual wells and the number of nuclei then served as additional proxies for chlamydial growth and host cell viability. […] MICs were calculated as described above.
For the compound `CCOC(=O)CC(C)(O)P(=O)(OC)OC` (stereo not drawn) [CBK261287], the “% of control remaining” value was 1.025.

As for `O=C(c1cccc(S(=O)(=O)F)c1)N1CCCCC1` [CBK074224], the “% of control remaining” value turned out to be 0.8769.

`S=P(Oc1ccccc1)(Oc1ccccc1)Oc1ccccc1` [CBK260987]: the “% of control remaining” value is 0.9936.
